TSHR agonist: TSH receptor (human) agonism | 73,000 tested, 0.48% active | P16473 | HEK293-CNG-TSHR cells (CNG channel as cAMP sensor), membrane potential dye, cAMP | Potency, µM (top dose mostly 57.1 µM), for the others: at the top dose activation, hits mostly activators | AID 926; active = well fitted activation curve with a large enough effect in the main read-out, with a control signal flat, not every such curve was filed as active; inconclusive = small, poorly fitted or top-dose-only effect, or a change in a side signal; inactive = no such curve, though single readings can be large or run the other way; % of control where 0% means no effect;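 also: the control signal comes from parental cells without the receptor; potency is read from the fitted curve at half-maximal effect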
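cAMP rise detected as CNG-channel membrane depolarization by fluorescent dye (emission 590 nm), 30 min after compound, following 60 min dye loading containing 100 uM RO 20-1724 at room temperature. Cells: TSHR/CNG HEK 293, with parental CNG HEK 293 as control.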
Luciferase inh: inhibitors of firefly luciferase. P08659. purified firefly luciferase, luminescence, 8 min. Potency, µM (series often up to 57.1 µM), for inactives: at the highest dose activity change, negative = inhibition, most hits filed as inhibitors. 72,000 tested, 2.2% active. AID 411; also: potency is read from the fitted curve at half-maximal effect; % is scaled to controls: 0 for no effect and ±100 for the full control effect; nearly all actives have a fitted effect of over 40% in size
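Here, luciferase activity is measured as luminescence following an 8 min room-temperature reaction at 10 uM ATP, pH 7.2. Every library sample is titrated.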
Tau fil binding: binders of human tau filaments. 71,000 tested, 2% active. recombinant tau filaments, thioflavin S fluorescence, 15 h; filaments grown with octadecylsulfate alongside compound. Potency, µM (titrated, usually from 57.1 µM), for inactives: at the top dose activity change, negative = inhibition. P10636;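 also: potency is read from the fitted curve at half-maximal effect; % is scaled to controls: 0 for no effect and ±100 for the full control effect; actives lower thioflavin S fluorescence by blocking filaments or displacing dye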
Target sequence (P10636 whole entry, looked up): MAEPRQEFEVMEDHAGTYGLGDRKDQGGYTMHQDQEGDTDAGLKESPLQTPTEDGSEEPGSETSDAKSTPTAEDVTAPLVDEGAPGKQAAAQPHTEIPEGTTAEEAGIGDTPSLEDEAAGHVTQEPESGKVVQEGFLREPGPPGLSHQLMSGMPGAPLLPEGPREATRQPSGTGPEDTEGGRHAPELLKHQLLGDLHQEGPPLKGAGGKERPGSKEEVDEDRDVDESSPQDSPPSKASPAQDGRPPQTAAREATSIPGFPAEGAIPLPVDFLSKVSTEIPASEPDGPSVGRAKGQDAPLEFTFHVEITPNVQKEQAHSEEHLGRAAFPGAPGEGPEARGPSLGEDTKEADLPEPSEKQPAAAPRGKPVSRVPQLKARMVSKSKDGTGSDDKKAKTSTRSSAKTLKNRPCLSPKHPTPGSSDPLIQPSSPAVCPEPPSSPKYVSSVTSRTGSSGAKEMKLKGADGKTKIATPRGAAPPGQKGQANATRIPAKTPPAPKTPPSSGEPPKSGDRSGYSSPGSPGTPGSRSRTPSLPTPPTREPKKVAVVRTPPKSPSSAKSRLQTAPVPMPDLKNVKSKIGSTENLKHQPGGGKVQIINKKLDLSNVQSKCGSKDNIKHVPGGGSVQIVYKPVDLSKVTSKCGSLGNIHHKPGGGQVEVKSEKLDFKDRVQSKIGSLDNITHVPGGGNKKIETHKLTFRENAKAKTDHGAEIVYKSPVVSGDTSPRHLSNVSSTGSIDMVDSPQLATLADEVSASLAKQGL
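Tau 2 uM in ThS buffer dispensed; compound added; 60 uM ODS added (finals 1 uM tau, 30 uM ODS); 15 h 37 C; fluor ex450/em510.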
PK Bst: alters activity of Bacillus stearothermophilus pyruvate kinase | purified pyruvate kinase, luminescence ATP production; ribose 5-phosphate activator present at AC10 | Potency, µM | 51,000 tested, 1.2% active | AID 361; in the data active = potency below about 11 µM; inconclusive = mostly about 12 µM to 25 µM;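 the screen sought inhibitors and activators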;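 also: potency is read from the fitted curve at half-maximal effect; scaled between full activation by ribose 5 phosphate and full inhibition by luteolin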
ERK AVP inh: vasopressin-driven ERK pathway inhibition. AID 995. HEK293-V1b, vasopressin-stimulated pERK AlphaScreen. Potency, µM (top dose mostly 57.5 µM), for the others: at the highest dose activity, negative = inhibition, most hits filed as inhibitors. 72,000 tested, 0.99% active; also: potency is read from the fitted curve at half-maximal effect; % is scaled to controls: 0 for no effect and ±100 for the full control effect; nearly all actives have a fitted effect of over 55% in size
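qHTS, compounds titrated on V1b-expressing HEK293 cells. Preincubation 30 min at 37C, vasopressin 25 nM for 5 min, lysis 10 min, bead incubation 5 hr at room temperature.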
HEK293 cAMP cs: raises cAMP in parental HEK293 cells, TSHR agonist counter-screen; parental HEK293 CNG cAMP sensor, membrane potential fluorescence; Potency, µM (highest dose often 57.1 µM), without a hit: top-dose activation, actives largely listed as activators; 73,000 tested, 2.5% active; AID 938; also: potency is read from the fitted curve at half-maximal effect; % of control where 0% means no effect; nearly all actives have a fitted effect of over 55% in size
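Parental HEK 293 cells stably expressing a modified CNG channel (no TSHR) report cAMP rise as membrane depolarization. Membrane potential dye with 100 uM RO 20-1724 was loaded for 60 min at room temperature, then compound added for 30 min; fluorescence read at 590 nm.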
parental cAMP: TSHR-independent cAMP elevation, counter-screen. shares compounds with TSHR agonist. parental HEK293 CNG biosensor, cAMP membrane potential fluorescence. activity change, negative = inhibition, % at 32.9 µM. 150 tested, under 10 active
Numbers without * were called inactive; ? = inconclusive; · = no result given; [ ] = dose if it differs, or a comment. The list is not random: actives were taken first. Their share in the collection is about 7.2%. Unless noted, calls follow the shape of the dose curve; as a rule, active = well fitted curve in the direction sought with a large enough effect; inconclusive = small, poorly fitted or top-dose-only effect, or another doubt; inactive = no such curve, though single readings can be large; an effect the other way counts as inactive or inconclusive.

SMILES	TSHR agonist	Luciferase inh	Tau fil binding	PK Bst	ERK AVP inh	HEK293 cAMP cs	parental cAMP
CS(=O)(=O)N1CCN(C(=O)c2cc(-c3cccs3)nc3ccccc23)CC1	20µM*	-26.0%	10.5%	·	-13.8%	-3.9%	-5.3
COC(=O)c1sc(N2C(=O)c3oc4ccccc4c(=O)c3C2c2cccs2)nc1C (stereo not given)	-22.5%	1.0%	-18.5%	>57	-10.9%	-13.8%	·
COc1cc(C(=O)Nc2cc(C)c(OCC(=O)N3CCOCC3)c(C)c2)cc(OC)c1OC	4.9%	-0.8%	0.1%	·	-6.0%	-14.0%	·
N[C@]1(C(=O)O)CCc2cc(P(=O)(O)O)ccc21	-4.1%	1.7%	6.8%	·	0.6%	8.6%	·
Cc1oc2c(CN3CCOCC3)c(O)ccc2c(=O)c1-c1ccccc1	10.9%	0.0%	0.6%	>57	4.2%	9.7%	-37.0[25.6 µM]
O=C(CN(Cc1ccc(F)cc1)S(=O)(=O)c1ccccc1)N1CCCCC1	25.1µM*	-12.9%	-21.1%	·	-29.7%	27.7%	-6.6
COc1ccc(C2Nc3ccccc3C(=O)N2Cc2ccco2)cc1COc1ccc(NC(C)=O)cc1 (stereo not given)	0.631µM*	-1.7%	111.7%	>57	-1.6%	17.9%	21.9
O=C(c1cc(-c2ccccc2O)on1)N1CCc2ccccc2C1	-11.7%	-8.4%	170.7%	·	?	6.8%	·

From PubChem BioAssay
